The supplement of paper PMC12645437, “Orthogonal IMiD-Degron Pairs Induce Selective Protein Degradation in Cells” (ACS Chemical Biology, 2025)
Over roughly 8,300 sequences, “log2 fold change of degron read counts, EGFP-low vs EGFP+ sorted cells (limma voom), compound-induced degradation” has its median near -1.1; the highest 2% begin near 3.2. For the sample, the highest values were picked, then their nearest neighbours and some sequences at random.

T1: CRBN, Q96SW2
T1 chain: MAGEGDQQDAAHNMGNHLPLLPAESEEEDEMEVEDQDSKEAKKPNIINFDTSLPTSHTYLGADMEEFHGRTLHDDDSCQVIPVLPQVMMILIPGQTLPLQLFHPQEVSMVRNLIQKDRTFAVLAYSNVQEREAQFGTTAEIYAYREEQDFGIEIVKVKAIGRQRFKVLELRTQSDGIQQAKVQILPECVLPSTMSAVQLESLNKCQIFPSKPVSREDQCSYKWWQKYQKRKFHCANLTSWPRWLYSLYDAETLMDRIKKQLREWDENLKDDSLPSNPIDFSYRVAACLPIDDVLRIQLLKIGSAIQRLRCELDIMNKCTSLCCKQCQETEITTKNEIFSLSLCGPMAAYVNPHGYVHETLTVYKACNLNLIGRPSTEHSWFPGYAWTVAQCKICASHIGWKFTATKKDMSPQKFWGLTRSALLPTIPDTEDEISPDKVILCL


Molecular target: T1, CRBN, Q96SW2
Experiment: log2 fold change of degron read counts, EGFP-low vs EGFP+ sorted cells (limma voom), compound-induced degradation; higher = more compound-induced degradation of the degron-EGFP fusion; degrons are variants of IKZF1/3 zinc finger 2; compound dose not given here
Settings: Jurkat, 18 h
[1] = compound: compound 19 (5-tert-butyl-thalidomide)
[2] = compound: compound 22 (5-morpholino-thalidomide)
[3] = compound: compound 33 (diphenyl IMiD analogue)
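Further: pooled lentiviral library of zinc finger degron-EGFP fusions in mCherry-positive Jurkat cells, FACS-sorted after compound exposure, with degron abundance counted by next-generation sequencing.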

| Sequence | log2 fold change of degron read counts [1] | log2 fold change of degron read counts [2] | log2 fold change of degron read counts [3] | log2 fold change of degron read counts (compound: thalidomide) |
| --- | --- | --- | --- | --- |
| FICSVCGHEFTQKGNLLRHIKL [46F_47I_49S_50V_52G_53H_54E_55F_67L_, Q9UKT9] | -3.46 | -3.92 | -3.21 | -3.41 |
| FNCPVCGAQFTQKGNLLRHIKL [46F_47N_49P_50V_52G_53A_54Q_55F_67L_, Q9UKT9] | 2.01 | 1.68 | 0.869 | 0.953 |
| FICPVCGAQFTQKGNLLRHIKL [46F_47I_49P_50V_52G_53A_54Q_55F_67L_, Q9UKT9] | -0.745 | 2.74 | 2.89 | 2.73 |
| FHCPVCGAQFTQKGNLLRHIKL [46F_47H_49P_50V_52G_53A_54Q_55F_67L_, Q9UKT9] | 1.78 | 2.55 | 2.19 | 1.13 |
| FDCPVCGAQFTQKGNLLRHIKL [46F_47D_49P_50V_52G_53A_54Q_55F_67L_, Q9UKT9] | 1.44 | 0.833 | 1.04 | 2.23 |
| FGCPVCGAQFTQKGNLLRHIKL [46F_47G_49P_50V_52G_53A_54Q_55F_67L_, Q9UKT9] | 3.8 | 2.65 | 1.73 | 1.07 |
| FQCPVCGAQFTQKGNLLRHIKL [46F_47Q_49P_50V_52G_53A_54Q_55F_67L_, Q9UKT9] | 0.712 | 2.48 | 2.51 | 3.59 |
| FLCDVCGALFTQKGNLLRHIKL [46F_47L_49D_50V_52G_53A_54L_55F_67L_, Q9UKT9] | -2.27 | -2.28 | -1.03 | -1.23 |
| FNCPVCGAVFTQKGNLLRHIKL [46F_47N_49P_50V_52G_53A_54V_55F_67L_, Q9UKT9] | 0.592 | 0.118 | 0.729 | 0.198 |
